Columns and labels:
[1] = molecular target: Serine/threonine-protein kinase 26 (Homo sapiens) (UniProt Q9P289); details: at 1 µM;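 note: mean inhibition of MST4 kinase activity, reported from the GSK PKIS inhibitor-set screening panel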
[2] = molecular target: Serine/threonine-protein kinase PAK 1 (Homo sapiens) (UniProt Q13153); details: at 0.1 µM
[3] = molecular target: Serine/threonine-protein kinase PAK 1 (Homo sapiens) (UniProt Q13153); details: at 1 µM
[4] = molecular target: Serine/threonine-protein kinase PAK 2 (Homo sapiens) (UniProt Q13177); details: at 0.1 µM
Sequence of Serine/threonine-protein kinase PAK 2 (Homo sapiens) (Q13177 whole entry): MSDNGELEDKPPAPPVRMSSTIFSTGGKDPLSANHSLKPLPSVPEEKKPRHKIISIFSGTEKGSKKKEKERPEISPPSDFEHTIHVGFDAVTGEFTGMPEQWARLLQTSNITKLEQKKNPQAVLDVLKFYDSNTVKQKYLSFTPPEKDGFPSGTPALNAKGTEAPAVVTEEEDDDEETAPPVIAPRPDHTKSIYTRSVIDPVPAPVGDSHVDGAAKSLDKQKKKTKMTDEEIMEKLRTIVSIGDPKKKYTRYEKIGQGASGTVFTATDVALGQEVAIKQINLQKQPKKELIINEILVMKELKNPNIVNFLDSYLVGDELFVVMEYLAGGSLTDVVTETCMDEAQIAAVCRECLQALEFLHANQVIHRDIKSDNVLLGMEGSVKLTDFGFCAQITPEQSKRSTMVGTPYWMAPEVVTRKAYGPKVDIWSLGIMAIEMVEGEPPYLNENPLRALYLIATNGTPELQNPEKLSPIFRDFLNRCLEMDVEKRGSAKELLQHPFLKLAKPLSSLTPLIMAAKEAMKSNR

[5] = molecular target: Serine/threonine-protein kinase PAK 2 (Homo sapiens) (UniProt Q13177); details: at 1 µM
[6] = molecular target: Serine/threonine-protein kinase PAK 3 (Homo sapiens) (UniProt O75914); details: at 0.1 µM
Sequence of Serine/threonine-protein kinase PAK 3 (Homo sapiens) (O75914 whole entry, looked up): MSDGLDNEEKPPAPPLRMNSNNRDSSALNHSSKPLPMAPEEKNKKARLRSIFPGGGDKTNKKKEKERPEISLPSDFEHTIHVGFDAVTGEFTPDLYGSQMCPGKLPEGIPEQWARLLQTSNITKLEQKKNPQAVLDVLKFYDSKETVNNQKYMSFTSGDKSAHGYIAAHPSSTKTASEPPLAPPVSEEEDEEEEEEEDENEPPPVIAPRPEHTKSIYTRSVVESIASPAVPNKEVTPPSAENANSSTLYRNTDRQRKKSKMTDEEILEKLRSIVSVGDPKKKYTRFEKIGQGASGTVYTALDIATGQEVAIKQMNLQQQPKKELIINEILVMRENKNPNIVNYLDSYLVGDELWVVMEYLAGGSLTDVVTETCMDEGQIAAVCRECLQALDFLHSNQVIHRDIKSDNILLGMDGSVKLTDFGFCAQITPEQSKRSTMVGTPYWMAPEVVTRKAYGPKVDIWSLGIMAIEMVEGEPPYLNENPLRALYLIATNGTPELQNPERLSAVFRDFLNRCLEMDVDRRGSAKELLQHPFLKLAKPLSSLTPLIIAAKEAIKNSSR

[7] = molecular target: Serine/threonine-protein kinase PAK 3 (Homo sapiens) (UniProt O75914); details: at 1 µM
[8] = molecular target: Serine/threonine-protein kinase PAK 5 (Homo sapiens) (UniProt Q9P286); details: at 0.1 µM
Sequence of Serine/threonine-protein kinase PAK 5 (Homo sapiens) (Q9P286 whole entry, looked up): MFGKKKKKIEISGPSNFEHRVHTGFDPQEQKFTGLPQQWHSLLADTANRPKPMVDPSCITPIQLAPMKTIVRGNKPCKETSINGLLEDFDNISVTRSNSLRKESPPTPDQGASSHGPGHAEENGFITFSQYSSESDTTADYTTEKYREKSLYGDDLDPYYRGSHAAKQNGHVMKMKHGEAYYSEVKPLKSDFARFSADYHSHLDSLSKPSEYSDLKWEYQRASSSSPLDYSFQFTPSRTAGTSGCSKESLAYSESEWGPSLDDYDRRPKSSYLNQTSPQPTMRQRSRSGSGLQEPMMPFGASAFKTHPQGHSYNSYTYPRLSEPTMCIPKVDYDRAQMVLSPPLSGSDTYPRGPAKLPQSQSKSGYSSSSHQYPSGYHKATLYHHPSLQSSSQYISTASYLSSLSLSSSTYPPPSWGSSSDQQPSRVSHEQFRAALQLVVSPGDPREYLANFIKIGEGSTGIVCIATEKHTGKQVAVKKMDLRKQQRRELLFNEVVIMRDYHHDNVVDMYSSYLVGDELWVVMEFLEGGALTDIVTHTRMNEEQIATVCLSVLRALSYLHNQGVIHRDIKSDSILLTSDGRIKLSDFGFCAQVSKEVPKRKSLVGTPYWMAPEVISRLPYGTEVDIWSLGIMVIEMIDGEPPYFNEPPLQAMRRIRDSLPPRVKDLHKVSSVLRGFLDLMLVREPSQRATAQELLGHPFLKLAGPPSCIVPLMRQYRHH

[9] = molecular target: Serine/threonine-protein kinase PAK 5 (Homo sapiens) (UniProt Q9P286); details: at 1 µM
[10] = molecular target: Serine/threonine-protein kinase PAK 6 (Homo sapiens) (UniProt Q9NQU5); details: at 0.1 µM
Sequence of Serine/threonine-protein kinase PAK 6 (Homo sapiens) (Q9NQU5 whole entry, looked up): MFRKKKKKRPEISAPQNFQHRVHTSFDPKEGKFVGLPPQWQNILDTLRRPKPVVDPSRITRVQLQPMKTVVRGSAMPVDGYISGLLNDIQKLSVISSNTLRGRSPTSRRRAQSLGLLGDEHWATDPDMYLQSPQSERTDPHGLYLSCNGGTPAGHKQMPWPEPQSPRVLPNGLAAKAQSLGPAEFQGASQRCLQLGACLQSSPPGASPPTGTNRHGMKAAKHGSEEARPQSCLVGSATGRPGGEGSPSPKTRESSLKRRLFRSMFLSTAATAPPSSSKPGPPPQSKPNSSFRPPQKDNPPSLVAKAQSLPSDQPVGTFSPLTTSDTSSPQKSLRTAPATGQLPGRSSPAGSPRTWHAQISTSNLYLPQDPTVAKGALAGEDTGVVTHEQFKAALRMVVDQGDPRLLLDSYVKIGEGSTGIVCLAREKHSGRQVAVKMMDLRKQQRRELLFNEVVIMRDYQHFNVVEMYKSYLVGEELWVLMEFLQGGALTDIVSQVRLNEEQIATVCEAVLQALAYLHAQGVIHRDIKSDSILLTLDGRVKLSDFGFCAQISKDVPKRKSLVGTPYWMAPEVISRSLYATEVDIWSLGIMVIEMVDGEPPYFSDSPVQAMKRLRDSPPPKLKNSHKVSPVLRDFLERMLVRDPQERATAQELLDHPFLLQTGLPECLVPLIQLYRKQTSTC

[11] = molecular target: Serine/threonine-protein kinase PAK 6 (Homo sapiens) (UniProt Q9NQU5); details: at 1 µM
[12] = test system: Tyrosine-protein kinase ABL1 (Homo sapiens), P00519 [E255K]; details: at 0.1 µM
[13] = test system: Tyrosine-protein kinase ABL1 (Homo sapiens), P00519 [E255K]; details: at 1 µM
[14] = test system: Tyrosine-protein kinase ABL1 (Homo sapiens), P00519 [H396P]; details: at 0.1 µM
[15] = test system: Tyrosine-protein kinase ABL1 (Homo sapiens), P00519 [H396P]; details: at 1 µM
[16] = test system: Tyrosine-protein kinase ABL1 (Homo sapiens), P00519 [M351T]; details: at 0.1 µM
[17] = test system: Tyrosine-protein kinase ABL1 (Homo sapiens), P00519 [M351T]; details: at 1 µM
[18] = test system: Tyrosine-protein kinase ABL1 (Homo sapiens), P00519 [Q252H]; details: at 0.1 µM
[19] = test system: Tyrosine-protein kinase ABL1 (Homo sapiens), P00519 [Q252H]; details: at 1 µM
[20] = test system: Tyrosine-protein kinase ABL1 (Homo sapiens), P00519 [T315I]; details: at 0.1 µM

Sequence of Serine/threonine-protein kinase PAK 1 (Homo sapiens) (Q13153 whole entry): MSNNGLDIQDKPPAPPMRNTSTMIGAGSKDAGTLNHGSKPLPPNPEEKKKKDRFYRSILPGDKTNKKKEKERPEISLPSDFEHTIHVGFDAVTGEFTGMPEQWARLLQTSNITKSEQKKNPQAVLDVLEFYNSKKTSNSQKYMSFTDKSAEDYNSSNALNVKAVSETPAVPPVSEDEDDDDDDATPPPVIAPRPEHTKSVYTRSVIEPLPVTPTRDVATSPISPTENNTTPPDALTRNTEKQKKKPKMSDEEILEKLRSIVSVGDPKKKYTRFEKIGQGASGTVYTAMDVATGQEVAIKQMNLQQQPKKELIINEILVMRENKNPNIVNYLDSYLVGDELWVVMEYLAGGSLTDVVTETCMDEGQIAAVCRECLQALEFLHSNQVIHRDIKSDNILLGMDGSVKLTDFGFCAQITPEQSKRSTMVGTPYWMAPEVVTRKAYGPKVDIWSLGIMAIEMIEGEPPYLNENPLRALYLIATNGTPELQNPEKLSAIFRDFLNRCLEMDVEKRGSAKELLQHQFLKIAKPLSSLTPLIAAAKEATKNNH
Sequence of Serine/threonine-protein kinase 26 (Homo sapiens) (Q9P289 2-416 limits assumed): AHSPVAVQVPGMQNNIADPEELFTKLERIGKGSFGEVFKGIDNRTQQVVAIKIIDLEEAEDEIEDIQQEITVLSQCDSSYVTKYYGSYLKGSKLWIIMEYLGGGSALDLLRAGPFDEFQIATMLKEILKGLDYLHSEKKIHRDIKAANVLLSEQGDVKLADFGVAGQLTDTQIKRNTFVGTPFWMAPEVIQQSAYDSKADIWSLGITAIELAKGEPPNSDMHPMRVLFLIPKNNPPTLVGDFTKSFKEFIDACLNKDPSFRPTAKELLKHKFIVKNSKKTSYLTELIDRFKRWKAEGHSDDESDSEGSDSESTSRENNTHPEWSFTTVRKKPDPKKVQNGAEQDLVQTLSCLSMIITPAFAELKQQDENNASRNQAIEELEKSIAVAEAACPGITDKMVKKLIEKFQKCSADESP

Cn1cc(C=C2C(=O)Nc3cccnc32)c2ccccc21
inhibition [1]: 1.1%
inhibition [2]: 5.04%
inhibition [3]: 6%
inhibition [4]: 0.8%
inhibition [5]: 0.31%
inhibition [6]: 2.68%
inhibition [7]: 3%
inhibition [8]: -6.57%
inhibition [9]: -5.19%
inhibition [10]: -3.53%
inhibition [11]: 0.69%
inhibition [12]: 5.17%
inhibition [13]: 28.1%
inhibition [14]: 7.05%
inhibition [15]: 37.5%
inhibition [16]: 3.06%
inhibition [17]: 35.9%
inhibition [18]: 6.07%
inhibition [19]: 33.2%
inhibition [20]: 8.02%

CC1=C(C(=O)Nc2ccc3[nH]ncc3c2)C(c2ccc(Cl)c(Cl)c2)CC(=O)N1 (stereo not given)
inhibition [1]: -1.05%
inhibition [2]: 2.74%
inhibition [3]: 3.36%
inhibition [4]: 0.48%
inhibition [5]: -0.06%
inhibition [6]: 0.86%
inhibition [7]: 0.53%
inhibition [8]: 4.97%
inhibition [9]: -3.2%
inhibition [10]: 6.11%
inhibition [11]: 2.05%
inhibition [12]: 1.47%
inhibition [13]: -1.52%
inhibition [14]: 1.38%
inhibition [15]: 0.16%
inhibition [16]: 1.24%
inhibition [17]: 1.38%
inhibition [18]: 3.45%
inhibition [19]: 3.33%
inhibition [20]: 1.44%

COC(=O)Nc1nc2cc(Oc3ccc(NC(=O)Nc4cccc(C(=O)O)c4)cc3)ccc2[nH]1
inhibition [1]: 3.41%
inhibition [2]: 0.04%
inhibition [3]: 2.31%
inhibition [4]: -0.12%
inhibition [5]: -0.31%
inhibition [6]: 0%
inhibition [7]: 0.98%
inhibition [8]: 7.82%
inhibition [9]: 3.29%
inhibition [10]: 3.13%
inhibition [11]: 4.26%
inhibition [12]: -4.91%
inhibition [13]: 3.52%
inhibition [14]: 0.4%
inhibition [15]: 9.38%
inhibition [16]: 3.52%
inhibition [17]: 19.9%
inhibition [18]: 1.92%
inhibition [19]: 14.4%
inhibition [20]: 2.13%

c1cnn2ncc(-c3ccnc(Nc4ccc5c(c4)OCCO5)n3)c2c1
inhibition [1]: -0.78%
inhibition [2]: 3.98%
inhibition [3]: 4.56%
inhibition [4]: 4.04%
inhibition [5]: 3.37%
inhibition [6]: 4.71%
inhibition [7]: 4.73%
inhibition [8]: 8.91%
inhibition [9]: 14.7%
inhibition [10]: 2.92%
inhibition [11]: 9.62%
inhibition [12]: 4.75%
inhibition [13]: 20.4%
inhibition [14]: 6.51%
inhibition [15]: 34.4%
inhibition [16]: 6.73%
inhibition [17]: 40.9%
inhibition [18]: 9.02%
inhibition [19]: 40.7%
inhibition [20]: 6.27%

O=C(Nc1n[nH]c2nc(-c3ccco3)c(Br)cc12)C1CC1
inhibition [1]: -2.34%
inhibition [2]: 4.84%
inhibition [3]: 6.66%
inhibition [4]: 2.69%
inhibition [5]: 3.61%
inhibition [6]: 3.75%
inhibition [7]: 3.54%
inhibition [8]: -1.27%
inhibition [9]: -1.99%
inhibition [10]: 0.11%
inhibition [11]: 0.72%
inhibition [12]: 3.52%
inhibition [13]: 8.63%
inhibition [14]: 5.52%
inhibition [15]: 26.4%
inhibition [16]: 4.18%
inhibition [17]: 29.8%
inhibition [18]: 8.1%
inhibition [19]: 32.3%
inhibition [20]: 3.13%

COc1ccc(-c2nn3ncccc3c2-c2ccnc(Nc3ccc(Cl)c(C(F)(F)F)c3)n2)cc1
inhibition [1]: 0.3%
inhibition [2]: 2.46%
inhibition [3]: 0.59%
inhibition [4]: -0.08%
inhibition [5]: 0.63%
inhibition [6]: 2.32%
inhibition [7]: 2.56%
inhibition [8]: 1.71%
inhibition [9]: -1.65%
inhibition [10]: -0.34%
inhibition [11]: -4.72%
inhibition [12]: 0.96%
inhibition [13]: 5.54%
inhibition [14]: 0.79%
inhibition [15]: 8.65%
inhibition [16]: 2.03%
inhibition [17]: 26.5%
inhibition [18]: 4.06%
inhibition [19]: 18.9%
inhibition [20]: 1.74%

CCc1cccc(NC(=O)Nc2ccc(Oc3ccc4nc(NC(=O)OC)[nH]c4c3)cc2)c1
inhibition [1]: 2.74%
inhibition [2]: 1.22%
inhibition [3]: 2.79%
inhibition [4]: 0.53%
inhibition [5]: 0.26%
inhibition [6]: 0.88%
inhibition [7]: 2.93%
inhibition [8]: 8.59%
inhibition [9]: -2.14%
inhibition [10]: 15.4%
inhibition [11]: 1.29%
inhibition [12]: 6.09%
inhibition [13]: 14.3%
inhibition [14]: 34%
inhibition [15]: 51.8%
inhibition [16]: 48.6%
inhibition [17]: 57.9%
inhibition [18]: 48.4%
inhibition [19]: 60.8%
inhibition [20]: 40.6%

COc1cc(C=NNc2ncnc3c2cnn3-c2ccccc2)ccc1O
inhibition [1]: 13.3%
inhibition [2]: 4.14%
inhibition [3]: 5.41%
inhibition [4]: 2.39%
inhibition [5]: 1.53%
inhibition [6]: 2.39%
inhibition [7]: 2.83%
inhibition [8]: -3.08%
inhibition [9]: 0.18%
inhibition [10]: 5.73%
inhibition [11]: 2.62%
inhibition [12]: 24.9%
inhibition [13]: 77.9%
inhibition [14]: 40.3%
inhibition [15]: 84.9%
inhibition [16]: 40.1%
inhibition [17]: 88.5%
inhibition [18]: 50.5%
inhibition [19]: 88.7%
inhibition [20]: 32%

COc1cccc(-n2ncc3c(N/N=C/c4cccc(F)c4)ncnc32)c1
inhibition [1]: 2.84%
inhibition [2]: 6.15%
inhibition [3]: 6.44%
inhibition [4]: 0.05%
inhibition [5]: 0.67%
inhibition [6]: 1.51%
inhibition [7]: 2.17%
inhibition [8]: -1.62%
inhibition [9]: -8.07%
inhibition [10]: 12.7%
inhibition [11]: -4.69%
inhibition [12]: 40.5%
inhibition [13]: 84.1%
inhibition [14]: 51%
inhibition [15]: 87.6%
inhibition [16]: 52.3%
inhibition [17]: 88%
inhibition [18]: 60.9%
inhibition [19]: 90.3%
inhibition [20]: 10.8%

Cc1ccc(NC(=O)c2ccnc(N3CCCC3)c2)cc1-c1ccc(C(=O)NCC2CC2)cc1
inhibition [1]: 6.65%
inhibition [2]: 5.46%
inhibition [3]: 8.39%
inhibition [4]: 1.66%
inhibition [5]: 0.96%
inhibition [6]: 4.52%
inhibition [7]: 5.08%
inhibition [8]: -9.56%
inhibition [9]: -5.63%
inhibition [10]: -2.61%
inhibition [11]: -7.72%
inhibition [12]: 1.9%
inhibition [13]: 5.48%
inhibition [14]: 3%
inhibition [15]: 2.43%
inhibition [16]: 0.54%
inhibition [17]: 9.12%
inhibition [18]: 2.92%
inhibition [19]: 12.4%
inhibition [20]: 0.94%

CC(C)=Cc1cccc2c1/C(=N/Nc1ccc(S(N)(=O)=O)cc1)C(=O)N2
inhibition [1]: 35.5%
inhibition [2]: -2.27%
inhibition [3]: 1.28%
inhibition [4]: 0.39%
inhibition [5]: 1.15%
inhibition [6]: 0.22%
inhibition [7]: 1.61%
inhibition [8]: 8.32%
inhibition [9]: 3.26%
inhibition [10]: 7.25%
inhibition [11]: -0.47%
inhibition [12]: 1.22%
inhibition [13]: 9.2%
inhibition [14]: 2.39%
inhibition [15]: 13.8%
inhibition [16]: 2.77%
inhibition [17]: 26.6%
inhibition [18]: 3%
inhibition [19]: 18.2%
inhibition [20]: 0.99%

Nc1ncnc2occ(-c3ccc(NC(=O)Nc4cccc(C(F)(F)F)c4)cc3)c12
inhibition [1]: -4.13%
inhibition [2]: 6.38%
inhibition [3]: 5.2%
inhibition [4]: 1.77%
inhibition [5]: 1.5%
inhibition [6]: 6.37%
inhibition [7]: 5.54%
inhibition [8]: 2.15%
inhibition [9]: 3.35%
inhibition [10]: -0.62%
inhibition [11]: -2.37%
inhibition [12]: 5.41%
inhibition [13]: 38.8%
inhibition [14]: 25.3%
inhibition [15]: 76.8%
inhibition [16]: 54.5%
inhibition [17]: 85.1%
inhibition [18]: 54.2%
inhibition [19]: 81.6%
inhibition [20]: 48.3%

CN(C)c1cc2c(Nc3ccc4nc(Cc5ccccc5)[nH]c4c3)ncnc2cn1
inhibition [1]: -0.63%
inhibition [2]: 8.36%
inhibition [3]: 8.45%
inhibition [4]: 2.07%
inhibition [5]: 1.52%
inhibition [6]: 6.44%
inhibition [7]: 7.25%
inhibition [8]: 9.58%
inhibition [9]: -7.55%
inhibition [10]: 7.15%
inhibition [11]: -5.69%
inhibition [12]: 3%
inhibition [13]: 2.89%
inhibition [14]: 6.52%
inhibition [15]: 4.37%
inhibition [16]: 2.81%
inhibition [17]: 3.14%
inhibition [18]: 6.01%
inhibition [19]: 5.74%
inhibition [20]: 5.24%

Reference: ChEMBL document CHEMBL1961873, “Compounds: GSK PKIS; Assays: Nanosyn kinase panel” (2012)
